The full list was thinned out, with hits kept by preference.
TTR transcr act: increases transthyretin transcription. SH-SY5Y TTR promoter Gaussia luciferase, luminescence; 100% = recombinant luciferase protein wells. activation, % at 16.7 µM. hit rate 1.3% among 92,000. AID 1117267;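 active means activation above the mean of all tested compounds plus 3 SD, cut at about 9.5% in these data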;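 further: cells exposed to compounds for one day before reading; 0% = median of all test compound wells on the plate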
TTR inh HuH7: counter-screen for TTR activators: TTR transcription inhibitors in HuH7 cells; shares compounds with TTR transcr act; HuH7 TTR promoter-Gaussia luciferase reporter, luminescence; inhibition, % at 16.7 µM; hit rate 4% among 1,100; AID 1117279;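 active means average inhibition above the solvent-only control wells' mean plus 3 SD, cut at about 15% in these data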;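 further: 0% = cells with DMSO only and 100% = cells with inhibitor control FD; inhibitors lower well luminescence so higher value means more inhibition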
TTR act confirm: human TTR transcription activation, confirmation. activation, % at 16.7 µM. 1,100 tested, under 10 active. shares compounds with TTR transcr act. SHSY5Y TTR promoter Gaussia luciferase, luminescence; 100% = purified Lucia enzyme wells, no cells;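 active means mean activation above a set limit taken from the earlier primary screen, cut at about 11% in these data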;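 further: 0% = DMSO-treated cells and 100% = recombinant Lucia luciferase without cells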
Active calls of the source: *.

SMILES	TTR transcr act	others
O=C(NC12CC3CC(CC(C3)C1)C2)OC1CN2CCC1CC2 (stereo not given)	13*	TTR inh HuH7=-15;TTR act confirm=0
Cc1ccc(-n2c(C)cc(/C=C3/C(=O)NC(=O)N(C)C3=O)c2C)cc1	1
CC(NC(=O)OCc1ccccc1)[P+](=O)O (stereo not given)	0
CCOC(=O)N1CCC(NC(=O)CCc2nc(C3=CCN(C)CC3)no2)CC1	10*	TTR inh HuH7=2;TTR act confirm=0
O=C(/C=C/c1ccc2c(c1)OCO2)c1c(O)n(CCC2=CCCCC2)c(=O)[nH]c1=O	1
C=CCn1c(O)c(C(CC)=NCc2ccc3c(c2)OCO3)c(=O)[nH]c1=O	-1
COP(=O)(OC)C(C)NC(=O)OCc1ccccc1 (stereo not given)	6
CN1C2CCC1C(C(=O)Oc1ccccc1)C(c1ccc(Cl)cc1)C2 (stereo not given)	1
CCn1c(C)cc(/C=C2\C(=O)NC(=O)N(c3ccccc3C)C2=O)c1C	1
CC(NC(=O)OC1CC2CCC1(C)C2(C)C)P(=O)(Oc1ccccc1)Oc1ccccc1 (stereo not given)	5
C[N+]1=C(N)NC2=C3CCCCC3ONC2C1 (stereo not given)	-1
CC(NC(=O)OCc1ccccc1)P(=O)(Oc1ccccc1)Oc1ccccc1 (stereo not given)	9
CCCCn1c(O)c(C(=O)/C=C/c2ccc3c(c2)OCO3)c(=O)[nH]c1=O	21*	TTR inh HuH7=15*;TTR act confirm=1
CN1C(=O)C(C2CCCCC2)C(=O)N(C)C1=O	0
C[C@H](NC(=O)OCc1ccccc1)C(=O)NC(Cc1ccccc1)P(=O)(Oc1ccccc1)Oc1ccccc1 (stereo not given in full)	1
CCOC1=C(N2CC2)C(=O)C(OCC)=C(N2CC2)C1=O	-1
O=C(N/N=C/c1c(O)n(-c2ccccc2)c(=O)[nH]c1=O)c1ccncc1	13*	TTR inh HuH7=0;TTR act confirm=0
CN1C(=O)C(Cc2ccccc2)C(=O)N(C)C1=O	0
COC1CC=C2CCN3CCC4=C(CC(=O)OC4)C23C1 (stereo not given)	0
C=CCOC(=O)C1=C(C)OC(N)=C(C#N)C12C(=O)N(CN1CCOCC1)c1ccccc12 (stereo not given)	11*	TTR inh HuH7=-11;TTR act confirm=1
COc1cc2c(c3oc4cccc(O)c4c(=O)c13)[C@@H]1C=CO[C@@H]1O2	2
COc1ccc(N2C(=O)/C(=C/c3cc(C)n(-c4ccc(C)cn4)c3C)C(=O)NC2=S)c(OC)c1	11*	TTR inh HuH7=-1;TTR act confirm=-1
COC(=O)C1=C(c2ccc(OC(F)(F)F)cc2)C[C@@H]2CC[C@H]1N2C(=O)NCc1ccco1	4
COCCOC(=O)C1=C(N)OC(C)=C(C(=O)OC)C12C(=O)Nc1ccccc12 (stereo not given)	1
CCOC(=O)C1=C(N)Oc2c(c(=O)oc3ccccc23)C12C(=O)N(C)c1ccccc12 (stereo not given)	2
SMILES	TTR transcr act	others
COC(=O)C1C(c2ccc(C)cc2)CC2CCC1N2C (stereo not given)	-2
CCOC(=O)[C@]12Cc3c(cc(OC)c(OC)c3OC)[C@H]1N(C1CCCCC1)C(=O)c1ccccc12	-6
COc1ccc(C(=O)Nc2cccc(S(=O)(=O)NCc3ccco3)c2)cc1	11*	TTR inh HuH7=-3;TTR act confirm=-1
CC(C)(OOC1(c2ccccc2)NC(=O)c2ccccc21)c1ccccc1 (stereo not given)	2
CN1C(=O)C(Cc2ccsc2)C(=O)N(C)C1=O	12*	TTR inh HuH7=-8;TTR act confirm=0
CC(C)CCP(=O)(O)O	-1
Cc1cccc(-n2c(O)c(/C=N/NC(=O)c3ccncc3)c(=O)[nH]c2=O)c1	2
CC(C)OC(=O)C1C(c2ccc(I)cc2)CC2CCC1N2C (stereo not given)	-1
COc1ccc(Cn2c(N)c(C(=O)NCc3ccco3)c3nc4ccccc4nc32)cc1OC	3
Cc1c(P(=S)(c2ccccc2)c2ccccc2)c2ccccc2n1C	4
COC(=O)C1CC(OC(C)=O)C(=O)[C@H]2C1(C)CC[C@H]1C(=O)OC(c3ccoc3)CC12C (stereo not given in full)	-1
C=C1[C@@H](C)C2[C@H](Cc3ccccc3)NC(=O)[C@]23[C@H](OC(C)=O)/C=C/[C@@](C)(O)C(=O)[C@@H](C)C/C=C/[C@H]3[C@@H]1O (stereo not given in full)	2
O=C(Nc1ccc(Cl)c(Cl)c1)c1ccco1	-2
O=c1[nH]c2ccccc2n1C1CCN(C(c2cc3ccccc3o2)c2nnnn2-c2ccc3c(c2)OCCO3)CC1 (stereo not given)	-5
CC[C@]12CCN(CC3(O)CC3)C(Cc3ccc(O)cc31)C2(C)C	4
Cc1ccc(-n2c(O)c(/C=N/NC(=O)c3ccncc3)c(=O)[nH]c2=O)cc1	-2
O=C(NC(CCC(O)CO)P(=O)(Oc1ccccc1)Oc1ccccc1)OCc1ccccc1 (stereo not given)	-1
CCCC(=O)NC1=C(N2CC2)C(=O)C(NC(=O)CCC)=C(N2CC2)C1=O	11*	TTR inh HuH7=53*;TTR act confirm=-3
C=C(C=O)CC1CC(O)[C@]2(C)OC3CC4OC5C[C@]6(C)O[C@]7(C)CCC8OC9C[C@]%10(C)OC%11C(C)=CC(=O)OC%11CC%10OC9C[C@@H](C)C8OC7CC6O[C@]5(C)C/C=C\C4OC3CC2O1 (stereo not given in full)	-5
CCCC(=O)Nc1ccc(N2CCN(CC)CC2)c(Cl)c1	0

Source: PubChem BioAssay (The Scripps Research Institute Molecular Screening Center)
